High-throughput results (PubChem)
An excerpt weighted towards active compounds, which were near 3.6% of everything screened.
PLK1 PBD inh = blocks phosphopeptide binding to human PLK1 polo-box domain. Plk1 PBD binding of FITC phosphopeptide, fluorescence polarization. Potency, µM, inactives show max response, negative = inhibition, actives largely listed as inhibitors. 2.8% of 360,000 active; note: potency is the fitted concentration of half-maximal effect; series mostly up to about 57 µM; % is set by controls: 0 for no effect and ±100 for the full control effect; nearly all actives have a fitted effect of over 65% in size
Target sequence (P53350 whole entry, looked up, the tested form may be a part): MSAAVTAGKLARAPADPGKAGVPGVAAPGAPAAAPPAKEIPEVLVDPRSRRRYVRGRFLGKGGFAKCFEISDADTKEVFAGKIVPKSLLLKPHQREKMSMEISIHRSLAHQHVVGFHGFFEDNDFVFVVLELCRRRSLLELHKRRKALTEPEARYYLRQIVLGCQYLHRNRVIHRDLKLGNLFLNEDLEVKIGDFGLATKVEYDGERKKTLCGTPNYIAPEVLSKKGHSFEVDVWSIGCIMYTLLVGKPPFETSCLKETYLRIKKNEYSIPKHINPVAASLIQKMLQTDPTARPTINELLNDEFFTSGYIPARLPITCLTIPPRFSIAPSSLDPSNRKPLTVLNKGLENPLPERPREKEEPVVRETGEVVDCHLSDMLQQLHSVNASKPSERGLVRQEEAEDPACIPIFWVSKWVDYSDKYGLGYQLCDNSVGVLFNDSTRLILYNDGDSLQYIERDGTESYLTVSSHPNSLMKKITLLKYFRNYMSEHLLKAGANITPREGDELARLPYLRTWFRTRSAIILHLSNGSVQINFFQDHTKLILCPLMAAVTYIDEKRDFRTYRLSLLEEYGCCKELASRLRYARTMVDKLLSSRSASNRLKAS
KAT2A inh = inhibitors of human GCN5L2 histone acetyltransferase; Q92830; GCN5L2 HAT assay, ThioGlo1 CoA-SH fluorescence; Potency, µM (highest dose often 58.9 µM), inactives show at the top dose activity change, negative = inhibition, actives largely listed as inhibitors; 0.21% of 390,000 active; note: potency is the fitted concentration of half-maximal effect; % is set by controls: 0 for no effect and ±100 for the full control effect
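Titration-based screen in which CoA formation is detected via maleimide probe ThioGlo1 (50uM) turning fluorescent on thiol reaction; substrates H3(1-25) 75uM and acetyl-CoA 70uM, GCN5L2 20nM, 20 min incubation at room temperature.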
Rango complex inh = Rango-importin beta binding inhibition. Q14974. Rango CFP/YFP FRET sensor + importin beta, 45 min. Potency, µM (titrated, usually from 92.2 µM), without a hit: at the highest dose inhibition of complex formation. 0.031% of 340,000 active. AID 540263; calls by dose curve;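 note: potency is the fitted concentration of half-maximal effect; 0% = DMSO wells and 100% = buffer wells lacking importin beta; nearly all actives have a fitted effect of over 15% in size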
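FRET biosensor (snurportin 1 IBB flanked by EYFP and cerulean), 50 nM, with compound 5 min, then 0.125 microM importin beta in PBS, 1 mM DTT, 0.02% Tween-20, 0.1% BSA. CFP/YFP ratio read after 45 min at room temperature; pre-read flags interference.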
VDR inhibitor = inhibitors of human vitamin D receptor; VDR-SRC2-3 peptide fluorescence polarization, 2 h; Potency, µM, for the others: max response, negative = inhibition, usual class: inhibitors; 0.93% of 400,000 active; AID 504847; note: potency is the fitted concentration of half-maximal effect; % is set by controls: 0 for no effect and ±100 for the full control effect
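Two reagent solutions held at 4 deg C in the dark were dispensed, compounds pinned at 23 nl, and the mixture incubated 2 h at room temperature. Read-out: fluorescence polarization of VDR–SRC2-3 peptide binding.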
PI5P4K alpha inh = blocks human PI5P4K alpha kinase activity | P48426 | PI5P4Kalpha enzyme, ADP-Glo luminescence, 60 min; stronger effect = lower value | max response, % | 1.2% of 330,000 active | AID 652105; active = max response of -50% or lower; inconclusive = between -30% and -50%; inactive = -30% or higher; note: value at the top dose of about 77 µM; % is set by controls: 0 for no effect and ±100 for the full control effect
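PI5P4Kalpha ADP-Glo assay; 5 microM ATP final; 60 min RT reaction; HEPES pH 7.4/EGTA/CHAPS, 5% DMSO; controls lacking substrate or enzyme; luminescent end-point.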
Rango release inh = inhibitors of RanGTP-induced Rango-importin beta complex dissociation; O95149+P62826; Biochemical FRET Rango-importin beta, RanGTP-induced dissociation; Potency, µM (highest dose often 46.1 µM), for the others: at the highest dose activity change, negative = inhibition; 0.071% of 340,000 active; AID 540253; calls by dose curve; note: potency is the fitted concentration of half-maximal effect; % of control where 0% means no effect; nearly all actives have a fitted effect of over 45% in size
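Quantitative HTS using a FRET biosensor: 0.1 uM Rango, 0.25 uM importin beta, 0.6 uM Ran, 2 mM GTP, 0.2 uM RCC1 final, PBS with DTT, Tween-20 and BSA. Post-read taken 45 min after Ran addition.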
An asterisk follows results filed as active. Unless noted, calls come from the whole dose curve; as a rule, active = well fitted curve in the direction sought with a large enough effect; inconclusive = small, poorly fitted or top-dose-only effect, or another doubt; inactive = no such curve, though single readings can be large; an effect the other way counts as inactive or inconclusive.

COc1ccc2nc(N3CCCC3)c(C#N)cc2c1 was read as PLK1 PBD inh 17µM*, KAT2A inh -7%, Rango complex inh inconclusive, VDR inhibitor -21% and Rango release inh inconclusive.
CCn1nc(NC(C)=O)c2cc3ccc(C)cc3nc21 was read as PLK1 PBD inh -1%, KAT2A inh -11%, Rango complex inh inconclusive, VDR inhibitor -8%, PI5P4K alpha inh 7 and Rango release inh 9.2µM*.
Screening Cn1nnnc1SCC1=C(C(=O)O)N2C(=O)C(NC(=O)C(OC=O)c3ccccc3)C2SC1 (stereo unspecified) returned KAT2A inh 5% and VDR inhibitor inconclusive.
CN(Cc1ccco1)S(=O)(=O)c1ccc(CN2C(=O)c3cccnc3C2=O)s1 was read as PLK1 PBD inh 27µM*, KAT2A inh 1%, Rango complex inh 0%, VDR inhibitor -4%, PI5P4K alpha inh 2 and Rango release inh -11%.
O=C(c1ccco1)N1CCN(C(=O)c2cc(-c3ccccc3)nc3ccccc23)CC1 was read as PLK1 PBD inh -16%, KAT2A inh -17%, Rango complex inh 0%, VDR inhibitor 8%, PI5P4K alpha inh -2 and Rango release inh 3%.
Screening O=C(/C=C(\O)c1ccccc1)c1ccccc1O returned KAT2A inh -11% and VDR inhibitor -4%.
`CS(=O)(=O)N(CC(=O)NC1CCCCC1)Cc1ccc(F)cc1` gave PLK1 PBD inh -16%, KAT2A inh -7%, Rango complex inh 0%, VDR inhibitor 2%, PI5P4K alpha inh 13 and Rango release inh -6%.
`CCCCN(c1ccccc1)c1ncnc2c1cnn2-c1ccc(Cl)cc1` gave KAT2A inh -6% and VDR inhibitor -11%.
Screening Cc1cccc(C(c2sc3nc(-c4ccco4)nn3c2O)N2CCOCC2)c1 (stereo unspecified) returned KAT2A inh -22% and VDR inhibitor 0%.
Screening O=c1c2ccccc2ncn1-c1ccc(Cl)cc1Cl returned PLK1 PBD inh -2%, KAT2A inh -7%, Rango complex inh 0%, VDR inhibitor 4%, PI5P4K alpha inh 7 and Rango release inh 9%.
CNC(=O)Nc1ccc(Cn2cc(C(F)(F)F)ccc2=O)cc1 was read as PLK1 PBD inh -9%, KAT2A inh 22%, Rango complex inh 0%, VDR inhibitor -10%, PI5P4K alpha inh -7 and Rango release inh -14%.
`CCN(CC)C(=O)CSc1nc2c(sc(=S)n2-c2ccccc2)c(=O)n1Cc1ccco1` gave PLK1 PBD inh 24µM*, KAT2A inh -3%, Rango complex inh -6%, VDR inhibitor 40µM* and Rango release inh 0%.
CCNc1ccc2noc3c2c1C(=O)c1ccccc1-3 was read as PLK1 PBD inh 1.1µM*, KAT2A inh -8%, Rango complex inh inconclusive, VDR inhibitor 9% and Rango release inh inconclusive.
Cc1ccc(OC2=NS(=O)(=O)c3ccccc32)cc1 was read as PLK1 PBD inh -1%, KAT2A inh 2%, Rango complex inh 0%, VDR inhibitor 19%, PI5P4K alpha inh 1 and Rango release inh 8%.
Cc1ccc(NC(=O)c2nc(S(C)(=O)=O)ncc2N(Cc2ccc(C(C)(C)C)cc2)Cc2ccco2)cc1C was read as KAT2A inh -14% and VDR inhibitor 12%.
For CC1=C(C#N)C(C)C2=C(CC(C)(C)CC2=O)N1 (stereo unspecified) the results were PLK1 PBD inh 30µM*, KAT2A inh -24%, Rango complex inh inconclusive, VDR inhibitor -4%, PI5P4K alpha inh -3 and Rango release inh -12%.
Screening CN(C)c1ncc2nc(-c3ccccc3)c(=O)n(C3CC3)c2n1 returned KAT2A inh 22µM* and VDR inhibitor -11%.
Screening Cc1ccc(/C=C/C(=O)Nc2sc(C)c(C)c2C(=O)OC(C)C)o1 returned PLK1 PBD inh -4%, KAT2A inh -10%, Rango complex inh 0%, VDR inhibitor -20%, PI5P4K alpha inh -5 and Rango release inh 11%.
`CCOc1ccccc1NC1(c2ccccc2)C(=O)c2ccccc2C1=O` gave KAT2A inh -23% and VDR inhibitor -1%.
Cc1ccc(Cn2c(=O)c3cccnc3n(CC(=O)Nc3cc(Cl)ccc3C)c2=O)cc1 was read as KAT2A inh 4% and VDR inhibitor -18%.
`COCC(=O)N1CCC2(CCCN(c3cccc(-c4ccccc4)c3)C2)CC1` gave KAT2A inh -17% and VDR inhibitor 50µM*.
CN1CCN(c2ccc(-c3cc(O)c4ncccc4c3)cc2)CC1 was read as KAT2A inh -4%.
`COc1ccc(C(=O)O)cc1NC(=S)NC(=O)C(c1ccccc1)c1ccccc1` gave PLK1 PBD inh 60µM*, KAT2A inh -8%, Rango complex inh 1%, VDR inhibitor -9%, PI5P4K alpha inh 5 and Rango release inh 0%.
For CCc1c(C)sc(NC(=O)c2cc(-c3ccc(OC)cc3)on2)c1C#N the results were KAT2A inh -2% and VDR inhibitor -9%.
Screening Nc1sc2c(c1C(=O)c1ccc(Cl)cc1)CCCC2 returned KAT2A inh 3% and VDR inhibitor 45µM*.
`CC(C)OC(=O)[C@@H]1CC[C@H](C)[C@@H](CCCC=O)O1` gave VDR inhibitor 3%.
For c1cc2cc(CNc3nc(NCC4CC4)nc4ccsc34)ccc2o1 the results were PLK1 PBD inh 1% and PI5P4K alpha inh inconclusive.
